Hits are enriched below; roughly 7.5% of the tested compounds scored in any of these assays.
SMN2 splice enh = SMN2 splice variant enhancement; HEK293 SMN2-luciferase splicing reporter, luminescence, 30-36 h; hit rate 2.8% among 210,000; Potency, µM (highest dose often 46.1 µM), for inactives: at the highest dose activity change, positive = activation, most hits filed as activators; note: % of control where 0% means no effect; nearly all actives have a fitted effect of over 55% in size
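HEK293 cells carry an SMN2 minigene-luciferase reporter in which exon 7 inclusion puts luciferase in frame. Cells were seeded at 2000 cells/well, attached for 10-12 hours, then exposed to compounds for 30-36 hours at 37C before ONE-Glo luminescence.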
NPC1 promoter act = activates the NPC1 promoter. Potency, µM (titrated, usually from 9.22 µM), for the others: top-dose activation, usual class: activators. Huh7 NPC1 promoter luciferase reporter, 24 h. AID 485313. hit rate 2.4% among 320,000; note: % of control where 0% means no effect; nearly all actives have a fitted effect of over 60% in size
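Huh7 reporter cells (NPC1 promoter driving luciferase) are dosed with compound for 24 h at 37 °C, 5% CO2; luciferase detection reagent is then added and luminescence measured after 10 min at ambient temperature.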
Rab9 prom act = activators of Rab9 promoter; hit rate 2.8% among 320,000; AID 485297; Huh7 Rab9 promoter-luciferase reporter, luminescence, 24 h; Potency, µM (top dose mostly 9.22 µM), without a hit: at the highest dose activation, negative = inhibition, hits mostly activators; note: % of control where 0% means no effect; nearly all actives have a fitted effect of over 60% in size
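Huh7 reporter line, Rab9 promoter upstream of luciferase. Compound exposure 24 h at 37 °C in reduced-serum medium with 10% FBS. Read-out: luminescence.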
ELG1 genotox = genotoxicity induction in ELG1-luciferase HEK293T cells; Potency, µM (highest dose often 46 µM), for inactives: top-dose activity change, positive = activation, usual class: activators; AID 504466; hit rate 1.3% among 330,000; HEK293T ELG1-luciferase reporter, luminescence, 16 h; note: % of control where 0% means no effect; nearly all actives have a fitted effect of over 60% in size
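After overnight (16 hr) compound treatment at 37 °C, ELG1-luciferase HEK293T cells were lysed with ONE-Glo; luminescence quantified 30 min later at room temperature.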
FLuc modulator = firefly luciferase modulation, counter-screen for miR-21 project | P08659 | purified FLuc, Km substrates, luminescence inhibition | Potency, µM (series often up to 57.5 µM), without a hit: at the top dose activity change, negative = inhibition, usual class: inhibitors | hit rate 6.9% among 360,000;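 note: plate controls were vehicle for no effect and reference inhibitor for full effect; nearly all actives have a fitted effect of over 55% in size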
Target sequence (P08659 whole entry, looked up): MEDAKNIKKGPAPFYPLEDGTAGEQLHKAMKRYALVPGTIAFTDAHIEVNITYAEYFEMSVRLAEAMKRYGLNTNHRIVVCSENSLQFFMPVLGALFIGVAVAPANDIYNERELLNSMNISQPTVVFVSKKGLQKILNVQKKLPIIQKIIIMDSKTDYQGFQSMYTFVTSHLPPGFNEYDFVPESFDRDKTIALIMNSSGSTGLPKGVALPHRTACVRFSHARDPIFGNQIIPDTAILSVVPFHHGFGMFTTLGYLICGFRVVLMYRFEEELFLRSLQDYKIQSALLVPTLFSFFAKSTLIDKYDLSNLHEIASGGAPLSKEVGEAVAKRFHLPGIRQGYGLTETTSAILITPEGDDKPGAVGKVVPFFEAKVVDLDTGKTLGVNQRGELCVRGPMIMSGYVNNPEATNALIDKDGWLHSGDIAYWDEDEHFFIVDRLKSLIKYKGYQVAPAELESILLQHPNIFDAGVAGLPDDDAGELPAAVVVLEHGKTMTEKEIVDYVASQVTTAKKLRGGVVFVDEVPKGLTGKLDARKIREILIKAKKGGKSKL
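Biochemical qHTS of compounds, final roughly 60 µM downward over six points, against 10 nM purified firefly luciferase using Km concentrations of substrates (10 uM D-luciferin, 10 uM ATP) in Tris acetate pH 7.5 buffer; luminescence output.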
Active calls of the source: *; ? = inconclusive; / = no result given; [ ] = remark or other dose. Calls come from the whole dose curve; as a rule, active = well fitted curve in the direction sought with a large enough effect; inconclusive = small, poorly fitted or top-dose-only effect, or another doubt; inactive = no such curve, though single readings can be large; an effect the other way counts as inactive or inconclusive. Potency is the fitted concentration of half-maximal effect.

SMILES	SMN2 splice enh	NPC1 promoter act	Rab9 prom act	ELG1 genotox	FLuc modulator
CC(C)(C)C(=O)OC/C(N)=N/OC(=O)c1ccc(Cl)cc1	/	-5%	-1%	2%	?
CSc1nnc2c3ccccc3n(CCc3ccccc3)c2n1	4µM*	-4%	10%	-17%	-3%
COc1ccc(CCC(=O)Nc2cnc3ccccc3c2)cc1	/	0%	-3%	2%	?
Cc1ccc(NC(=O)C(=O)c2cn(CC(=O)N3CCCCC3)c3ccccc23)cc1	4%	1%	-2%	-1%	9.5µM*
CCn1nc(C(=O)N[C@@H](CCSC)c2nc3ccccc3[nH]2)c2ccccc2c1=O	18%	2%	0%	16%	11µM*
COc1cccc2cc(C(=O)Nc3ccc(C)cc3)c(=O)oc12	14%	/	/	/	0.38µM*
COc1ccc2c(c1)oc(=O)c1ccccc12	1%	-4%	6%	16%	?
C=CCN(C(=O)CC(NC(C)=O)c1ccccc1)c1nc(-c2ccc(S(C)(=O)=O)cc2)cs1 (stereo not given)	/	17%	21%	?	?
O=C(Nc1ccc(N2CCCCC2)cc1)c1ccccn1	-77%	?	?	?	0.067µM*
Cn1cc([N+](=O)[O-])c(C(=O)Nc2ccc(-c3nc4ccccc4[nH]3)cc2)n1	8.9µM*	?	?	?	2.7µM*
O=C(O)c1ccc(N/N=C/c2ccc(-c3cccc(Cl)c3)o2)cc1	/	0.45µM*	0.32µM*	?	2.7µM*
Cc1c(C)c(C)c2[nH]c(-c3ccc4c(c3)OCO4)nc2c1C	/	19%	17%	-10%	4.8µM*
O=C(NCCNC(=O)c1ccc(-c2ccc(Cl)c(Cl)c2)o1)c1cnccn1	/	8%	2%	-4%	15µM*
O=C(Nc1cccc(NC(=O)c2cccc([N+](=O)[O-])c2)n1)c1cccc([N+](=O)[O-])c1	/	-2%	0%	?	-13%
Cc1cc(NC(=O)c2cccs2)ncc1NC(=O)C(C)(C)C	/	0.89µM*	1.4µM*	4.1µM*	11µM*
Cc1ccc(S(=O)(=O)NCCCN2CCCC2)cc1	/	-4%	-3%	-1%	-1%
Cc1cc2ncc(-c3ccc(Cl)cc3)c(N)n2n1	13µM*	?	4µM*	15µM*	9.5µM*
COc1ccc(Cl)cc1/C=C/c1ccc2cccc(O)c2n1	/	4µM*	3.5µM*	?	17µM*
Cc1cc(C)cc(N(CCC#N)C(=O)CSc2nc3ccccc3c(=O)[nH]2)c1	/	/	/	1%	/
COc1ccc(-c2noc(-c3ccc(NC(C)c4ccccc4)c([N+](=O)[O-])c3)n2)cc1OC (stereo not given)	/	/	/	/	11µM*
Cc1nn(C)c(Cl)c1/C=N/OC(=O)c1ccccc1	0%	-3%	-2%	1%	12µM*
CCN(CC(=O)Nc1ccc2c(c1)OCCO2)C(=O)/C=C/c1ccccc1	?	2%	-9%	-16%	?
O=C(CNc1ccc(F)cc1)N/N=C1\CCCc2ccccc21	-3%	-2%	1%	-3%	4%
CCn1c(C(=O)N2CCCC(C(=O)N3CCN(c4cc(C)ccc4C)CC3)C2)cc2sccc21 (stereo not given)	-43%	/	/	/	-16%
COC(=O)CC(NC(=O)c1ccc(C)cc1)c1ccc2c(c1)OCO2 (stereo not given)	-24%	-3%	-4%	0%	0%
SMILES	SMN2 splice enh	NPC1 promoter act	Rab9 prom act	ELG1 genotox	FLuc modulator
COc1cccc(-c2nnn(CC(C)=O)n2)c1	13µM*	2.8µM*	2.5µM*	?	6.7µM*
CCc1ccc(C(=O)c2cn(CC(=O)Nc3ccc4c(c3)OCO4)c3ccc(CC)cc3c2=O)cc1	9%	/	/	/	-2%
Cc1ccc2oc(-c3cccc(NC(=O)Cn4cnc5c(=O)n(C)c(=O)n(C)c54)c3)nc2c1	-26%	13%	18%	17%	3.8µM*
CN(CC(=O)Nc1ccc(F)cc1)C(=O)CSc1ncccn1	/	1%	0%	-3%	4%
Cc1cc(NC(=O)Nc2ccc(Cl)cc2)no1	/	27%	27%	12%	?
Fc1cccc(/C=N/n2c(C3CCCCC3)n[nH]c2=S)c1	/	-1%	-1%	3%	0%
CCc1cc(=O)n2[nH]c(-c3ccccc3)c(-c3ccccc3)c2n1	/	-10%	0%	-5%	-2%
COc1ccc(NC(=O)c2ccc(NC(=O)CSc3nccc(=O)[nH]3)cc2)cc1	/	17%	3%	8%	15µM*
COc1ccc2c(c1)CCc1c(C(=O)N(C)c3ccccc3)noc1-2	5µM*	?	?	?	13µM*
Cc1nc(-c2ccc(C(=O)N3CCOCC3)cc2)cs1	-2%	3%	7%	-5%	-1%
CS(=O)(=O)c1ccc(Cl)c(C(=O)Nc2ccc3nc(N4CCOCC4)sc3c2)c1	/	-3%	1%	4%	?
COC(=O)CCc1sc(Nc2ccccc2)nc1-c1ccc(OC)cc1	?	15%	25%	?	24µM*
O=C(Nc1nccs1)c1ccc(COc2ccc(Cl)cc2)o1	-4%	/	/	/	?
COCC(=O)N1CCC[C@@]2(CCN(c3ccccn3)C2)C1	9%	/	/	/	/
O=C1O/C(=C/c2ccccc2)c2ccccc21	9%	-3%	3%	-2%	12µM*
Cc1cc(=O)[nH]c(SCC(=O)Nc2ccc3c(c2)OCCO3)n1	/	-39%	-42%	-3%	0%
CC(=O)Oc1ccc2c(c1)CCC1C2CC[C@]2(C)C(=O)CCC12 (stereo not given in full)	11%	/	/	/	/
Cc1ccc2nc(-c3ccc(NC(=O)COc4ccc(Cl)c(C)c4)cc3)sc2c1	14µM*	/	/	/	21µM*
Cc1ccc(C2=NN3C(C2)c2ccccc2OC32C(=O)Nc3ccccc32)cc1 (stereo not given)	?	2.5µM*	?	?	15µM*
CCOC(=O)CSc1nc(-c2ccc(F)cc2)cc(C(F)(F)F)c1C#N	2%	/	/	/	-5%
COc1ccc(C(=O)c2ccc(Cl)cc2Cl)cc1	-20%	0%	-30%	15%	?
CCOc1ccc(N=Cc2c(O)cc(C)oc2=O)cc1	4%	-2%	-5%	-1%	-18%
COc1ccc(/C=C2\SC(=S)N(CC(=O)OCC(=O)Nc3ccc(C)cc3Cl)C2=O)cc1	/	4%	22%	3%	12µM*
COc1ccc(CCNC(=O)C(C)n2nc(C)c3sc4ccccc4c3c2=O)c(OC)c1 (stereo not given)	/	/	/	/	9.5µM*
O=C(Cc1cccc2ccccc12)Nc1cccnc1	-16%	-3%	-4%	9%	4%
CC(NC(=O)C1CC1)c1ccc(-c2ccccc2)cc1 (stereo not given)	/	-1%	10%	1%	-1%
CCn1c(=O)n(CCOC)c(=O)c2c3c(sc21)CCCC3	-1%	-2%	-4%	0%	0%

Screens: PubChem BioAssay, National Center for Advancing Translational Sciences (NCATS)
